Hits are enriched below; roughly 3% of the tested compounds scored in any of these assays.
VDR inh – Inhibitors of the vitamin D receptor (VDR): qHTS; Potency, µM, usual class: inhibitors; 400,000 compounds, 0.93% hits; AID 504847, 2011; Vitamin D3 receptor (Homo sapiens), P11473; VDR-SRC2-3 peptide fluorescence polarization, 2 h
Target sequence (P11473 whole entry, looked up): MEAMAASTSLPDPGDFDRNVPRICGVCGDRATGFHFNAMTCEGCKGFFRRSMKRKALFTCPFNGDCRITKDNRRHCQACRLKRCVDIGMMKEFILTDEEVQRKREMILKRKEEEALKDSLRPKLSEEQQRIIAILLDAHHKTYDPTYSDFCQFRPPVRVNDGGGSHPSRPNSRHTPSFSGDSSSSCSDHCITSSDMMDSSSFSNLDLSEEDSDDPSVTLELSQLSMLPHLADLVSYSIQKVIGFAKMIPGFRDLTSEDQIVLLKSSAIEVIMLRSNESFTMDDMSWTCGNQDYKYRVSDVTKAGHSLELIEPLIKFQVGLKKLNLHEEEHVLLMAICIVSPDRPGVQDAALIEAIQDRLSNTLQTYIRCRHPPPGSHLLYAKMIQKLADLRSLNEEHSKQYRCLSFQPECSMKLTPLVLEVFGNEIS
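Fluorescence polarization assay measuring small-molecule disruption of VDR binding to the coregulator peptide SRC2-3. Compounds were pin-transferred (23 nl) into the reagent mix and incubated 2 h at room temperature before reading.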
PLK1 PBD block – qHTS for Inhibitors of PLK1-PDB (polo-like kinase 1 - polo-box domain): Primary Screen | Serine/threonine-protein kinase PLK1 (Homo sapiens), P53350 | Plk1 PBD binding of FITC phosphopeptide, fluorescence polarization | Potency, µM, most hits filed as inhibitors | 360,000 compounds, 2.8% hits | AID 720504, 2013; also: series mostly up to about 57 µM; nearly all actives have a fitted effect of over 65% in size
TSG101-PTAP inh – qHTS Assay for Iinhibitors of HIV-1 Budding by Blocking the Interaction of PTAP/TSG101. Tumor susceptibility gene 101 protein (Homo sapiens), Q99816. Potency, µM (series often up to 115 µM), hits mostly inhibitors. Fluorescence polarization, FITC-PTAP peptide / Tsg101 binding. 340,000 tested, under 10 active; active = well fitted inhibition curve with a large enough effect in the main read-out, with a control signal flat, not every such curve was filed as active; inconclusive = small, poorly fitted or top-dose-only effect, or effect the other way, or a change in a side signal; inactive = no such curve, though single readings can be large or run the other way
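Fluorescence polarization binding of Tsg101 binding domain (10 uM final) to FITC-labeled PTAP peptide (50 nM final) in HEPES pH 7.5 buffer with NaCl, Tween 20, EDTA, TCEP. Compounds added before peptide; binding 20 min at RT.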
KAT2A inh – qHTS Assay for Inhibitors of GCN5L2; GCN5L2 HAT assay, ThioGlo1 CoA-SH fluorescence; Histone acetyltransferase KAT2A (Homo sapiens), Q92830; 390,000 compounds, 0.21% hits; Potency, µM (top dose mostly 58.9 µM), most hits filed as inhibitors
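qHTS, 1536-well. 20nM enzyme, pH 7.5 HEPES/EDTA/Tween-20 buffer; 15 min compound preinc., RT. Start: 75uM H3(1-25), 70uM AcCoA, 50uM ThioGlo1. Read Ex340/Em540 at t=0 (autofluorescence flag) and t=20 min.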
USP1 inh – Inhibitors of USP1/UAF1: Primary Screen | Ubiquitin carboxyl-terminal hydrolase 1 (Homo sapiens), O94782 | recombinant USP1/UAF1, Ub-Rhodamine cleavage fluorescence | Potency, µM (doses to about 57.1 µM), actives largely listed as inhibitors | 390,000 compounds, 0.23% hits | AID 743255, 2014; also: nearly all actives have a fitted effect of over 60% in size
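In this screen, compounds sit with the deubiquitinase complex (1nM) for 15 min at room temperature before Ub-Rho is added at 150nM final. Fluorescence rise is then followed for 6 reads every 60 seconds.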
VDR inh confirm – qHTS for Inhibitors of the vitamin D receptor (VDR): Hit Validation in Primary Screen; shares compounds with VDR inh; VDR-coactivator inhibition assay, qHTS confirmation; Potency, µM, most hits filed as inhibitors; 840 compounds, 89% hits
VDR FP fluor – qHTS for Inhibitors of the vitamin D receptor (VDR): Hit Validation using a Fluorescein Assay; shares compounds with VDR inh; VDR-coactivator binding, fluorescein fluorescence polarization; Potency, µM (highest dose often 57.1 µM), actives largely listed as inhibitors; 840 compounds, 48% hits; AID 602200, 2012
VDR bla – qHTS for Inhibitors of the vitamin D receptor (VDR): Hit Validation using a Beta-Lactamase Assay. 840 compounds, 23% hits. Potency, µM (top dose mostly 46.1 µM), hits mostly inhibitors. shares compounds with VDR inh. VDR beta-lactamase reporter cells, FRET ratio; cells co-treated with VDR agonist LG190178
VDR viability – qHTS for Inhibitors of the vitamin D receptor (VDR): Hit Validation using a Cytotoxicity Assay; shares compounds with VDR inh; cytotoxicity counter-screen, cell viability, qHTS; Potency, µM (highest dose often 48.3 µM), usual class: cytotoxic; 840 compounds, 18% hits; also: nearly all actives have a fitted effect of over 75% in size
Numbers stand for hits; – = inactive; ? = inconclusive; · = no result given. Unless noted, calls follow the shape of the dose curve; as a rule, active = well fitted curve in the direction sought with a large enough effect; inconclusive = small, poorly fitted or top-dose-only effect, or another doubt; inactive = no such curve, though single readings can be large; an effect the other way counts as inactive or inconclusive.

SMILES | VDR inh | PLK1 PBD block | TSG101-PTAP inh | KAT2A inh | USP1 inh | VDR inh confirm | VDR FP fluor | VDR bla | VDR viability
COc1ccccc1C(c1nnnn1C(C)C)N1CCN(C(=O)c2ccco2)CC1 (stereo unspecified) | – | – | – | – | – | · | · | · | ·
CCOC(=O)C1=C(C)N=C2SC(C(=O)OC)=CC(=O)N2C1c1ccc(F)cc1 (stereo unspecified) | 22µM | – | – | – | – | 13 | ? | – | ?
O=C1/C(=C/c2cccnc2)CCC/C1=C\c1cccnc1 | 50µM | – | – | – | – | 13 | 20µM | 5.8µM | 15µM
Cc1ccccc1C(=O)Nc1ccccc1C(=O)OCc1cc(=O)n2ccsc2n1 | – | · | · | – | ? | · | · | · | ·
CCc1ccc(S(=O)(=O)Nc2ccc(O)c3ccccc23)cc1 | ? | ? | – | – | – | 3 | 8.9µM | ? | ?
Cc1ccc(C(=O)Oc2oc(-c3ccco3)nc2C=Nc2ccc(Cl)cc2)cc1 | 50µM | 4.7µM | – | – | – | 11 | ? | – | –
O=C(Oc1oc(-c2ccco2)nc1C=Nc1ccccc1)c1ccco1 | 28µM | 3µM | – | – | – | 6 | ? | ? | –
CCC1C/C(=C\c2cccnc2)C(=O)/C(=C/c2cccnc2)C1 (stereo unspecified) | 22µM | – | – | – | ? | 5.3 | 3.5µM | 5.8µM | 21µM
Cc1ccc(-c2ccc(/C=C3\C(=O)ON=C3c3ccccc3)o2)c([N+](=O)[O-])c1 | 28µM | 1.7µM | – | ? | ? | 3.8 | ? | 18µM | 13µM
CC(=O)c1cccc(NC(=O)c2ccc(Br)o2)c1 | – | – | – | – | – | · | · | · | ·
O=C(NCCN1CCCCC1)c1ccc(Cn2c(SCc3ccc(F)cc3)nc3cccnc32)cc1 | – | · | · | – | – | · | · | · | ·
O=C(COC(=O)c1sc2ccccc2c1Cl)NC1CCCCC1 | – | – | – | – | – | · | · | · | ·
O=c1c(Cl)c(Cl)cnn1Cc1nnc(-c2ccc(Cl)cc2)o1 | ? | ? | – | – | – | ? | ? | ? | ?
Cc1ccc(/C(O)=C2/C(=O)C(=O)OC2c2ccc(Cl)cc2)cc1 (stereo unspecified) | ? | ? | – | ? | – | 11 | 10µM | – | –
O=C(Oc1oc(-c2ccco2)nc1C=Nc1ccccc1)c1ccoc1 | 50µM | 4.7µM | – | – | – | ? | ? | ? | ?
CCCN(C(=O)c1cc(S(=O)(=O)N2CCN(CC)CC2)ccc1Cl)C1CCS(=O)(=O)C1 (stereo unspecified) | – | – | – | · | – | · | · | · | ·
O=C(Nc1ccccc1)c1nc(S(=O)(=O)Cc2ccccc2F)ncc1Cl | · | · | · | · | · | 2.5 | 2.5µM | 3.3µM | 13µM
O=C(NC1CCN(C(=O)NCc2ccccc2)CC1)c1ccccc1 | – | – | – | – | – | · | · | · | ·
CCCCCSc1nncc(=O)[nH]1 | – | – | – | – | – | · | · | · | ·
CC(=O)Nc1cccc(C(=O)/C=C/c2ccc(/C=C/C(=O)c3cccc(NC(C)=O)c3)cc2)c1 | · | · | · | – | · | · | · | · | ·
Cc1cc(NC(=O)COCc2cc(-c3ccc(F)cc3)on2)ccc1Br | – | · | · | – | ? | · | · | · | ·

Assay outcomes: PubChem, National Center for Advancing Translational Sciences (NCATS)
